Test results from the supplement of paper PMC13380429.

System: Vero E6 infected with SARS-CoV-2
Assay: inhibition of SARS-CoV-2 cytopathic effect; higher = more antiviral protection, active = above 15
Conditions: 48 h

Measured: inhibition of SARS-CoV-2 cytopathic effect

CCCC[N+]1(C)[C@@H]2C[C@@H](OC(=O)[C@H](CO)c3ccccc3)C[C@H]1[C@@H]1O[C@@H]12 (stereo not given in full) [butylscopolamine-bromide]
inactive: 1 nM -2.47% | 8.33 nM -2.18% | 100 nM -2.19% | 833.33 nM 0.56% | 10000 nM -1.1%

COc1ccnc(C[S+]([O-])c2nc3cc(OC(F)F)ccc3[nH]2)c1OC (stereo not given) [pantoprazole]
inactive: 1 nM -1.17% | 8.33 nM -2.35% | 100 nM -4.09% | 833.33 nM 0.78% | 10000 nM 0.79%

Cc1c(Cl)cccc1S(=O)(=O)Nc1nc(CC(=O)N2CCN(C)CC2)cs1
inactive: 1 nM 1.65% | 8.33 nM 0.23% | 100 nM -1.13% | 833.33 nM 3.23% | 10000 nM 2.25%

CCN(CCO)CCCOc1ccc2c(Nc3cc(CC(=O)Nc4cccc(F)c4)[nH]n3)ncnc2c1 [barasertib-HQPA]
inactive: 1 nM -1.93% | 8.33 nM -0.82% | 100 nM -3.04% | 833.33 nM -4.18% | 10000 nM -5.49%

C[C@@H]1C[C@H]2[C@@H]3CCC4=CC(=O)C=C[C@]4(C)[C@@]3(F)[C@@H](O)C[C@]2(C)[C@@]1(O)C(=O)COP(=O)(O)O
inactive: 1 nM -1.27% | 8.33 nM 0.18% | 100 nM -1.45% | 833.33 nM -3.81% | 10000 nM 0.77%

CN(C)[C@@H]1C(O)=C(C(N)=O)C(=O)[C@@]2(O)C(O)=C3C(=O)c4c(O)cccc4[C@@](C)(O)[C@H]3C[C@@H]12 [tetracycline]
inactive: 1 nM 1.65% | 8.33 nM 1.27% | 100 nM -0.37% | 833.33 nM -0.82% | 10000 nM 1.35%

CCCCCCc1ccc(O)cc1O.Nc1c2ccccc2nc2ccccc12 [acrisorcin]
inactive: 1 nM 1.59% | 8.33 nM 2.93% | 100 nM 1.22% | 833.33 nM 3.53% | 10000 nM -18.5%

CC(=O)NCC(=O)N1[C@@H]2CC[C@H]1c1ccc(Nc3ncc(C(F)(F)F)c(NC4CCC4)n3)cc12
inactive: 1 nM -2.51% | 8.33 nM -1.15% | 100 nM -2.99% | 833.33 nM -4.63% | 10000 nM -15.4%

N=C(N)c1ccc(-c2ccc(-c3ccc(C(=N)N)cc3)o2)cc1 [furamidine]
inactive: 1 nM -2.49% | 8.33 nM 0.26% | 100 nM -3.62% | 833.33 nM 0.94% | 10000 nM 2.72%

N#Cc1cc(NC(=O)C(=O)O)c(Cl)c(NC(=O)C(=O)O)c1 [lodoxamide]
inactive: 1 nM -2.56% | 8.33 nM 1.86% | 100 nM -0.16% | 833.33 nM -3.06% | 10000 nM -0.06%

O=C1NN(C(=O)Nc2ccc(Br)cc2)[C@@H](c2ccccc2)[C@@H]1c1ccccc1
inactive: 1 nM 0.57% | 8.33 nM 1.35% | 100 nM -2.12% | 833.33 nM -0.26% | 10000 nM -1.96%

CC(C)CCN1c2nc(Nc3cc(F)c(O)c(F)c3)ncc2N(C)C(=O)[C@@H]1C
inactive: 1 nM -1.15% | 8.33 nM -2.75% | 100 nM -6.09% | 833.33 nM -0.02% | 10000 nM 8.71%

CNCCCN1c2ccccc2CCc2ccccc21 [desipramine]
inactive: 1 nM -0.7% | 8.33 nM -0.11% | 100 nM -1.22% | 833.33 nM -1.13% | 10000 nM -2.62%

O=C(NCCS(=O)(=O)c1ccc(C(F)(F)F)cn1)c1ccc(Cl)cc1
inactive: 1 nM 4.56% | 8.33 nM -1.99% | 100 nM 5.99% | 833.33 nM 1.04% | 10000 nM 1.56%

COc1cccc(C(=O)CCN[C@@H](C)[C@H](O)c2ccccc2)c1 [oxyfedrine]
inactive: 1 nM 0.05% | 8.33 nM 1.34% | 100 nM -0.45% | 833.33 nM 0.14% | 10000 nM 1.77%

Cc1cc(C(N)=O)ccc1-n1c(CCC(=O)O)ccc1-c1ccc(-n2ccnc2)cc1
inactive: 1 nM -3.46% | 8.33 nM 2.86% | 100 nM 2.45% | 833.33 nM -1.56% | 10000 nM -2.98%

C[C@@H](O[C@H]1OCCN(Cc2n[nH]c(=O)[nH]2)[C@H]1c1ccc(F)cc1)c1cc(C(F)(F)F)cc(C(F)(F)F)c1 [aprepitant]
inactive: 1 nM -2.6% | 8.33 nM -2.93% | 100 nM -3.21% | 833.33 nM -4.32% | 10000 nM -6.5%

O=C(Nc1ccc(Oc2ccc(Cl)cn2)c(Cl)c1)c1ccccn1
inactive: 1 nM 0.81% | 8.33 nM -0.54% | 100 nM 1.75% | 833.33 nM -3.64% | 10000 nM 0.26%

CCC(=O)Nc1cccc(Oc2nc(Nc3ccc(N4CCN(C)CC4)cc3OC)ncc2Cl)c1
inactive: 1 nM -2.36% | 8.33 nM -1.81% | 100 nM -3.83% | 833.33 nM -2.5% | 10000 nM 1.78%
